Assay [1] concerns the target Lysosomal acid glucosylceramidase (Homo sapiens) (UniProt P04062). As to the kind of experiment: Glucocerebrosidase-p2 (AID 348; in the data active = potency below about 10 µM; also: potency is read from the fitted curve at half-maximal effect). The note with it: purified GBA, blue fluorogenic substrate, 40 min. Put shortly: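 Normal human glucocerebrosidase (0.2 nM) with blue fluorogenic substrate (80 uM final) in citrate/phosphate pH 5.9 with 10mM sodium taurocholate, 0.01% tween-20; 40 min RT, NaOH/glycine stop; fluorescence Ex 365/Em 440; AC50 from a titration from 0.6 nM upwards.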

Assay [2] is described as follows: AP1 Signaling Pathway (AID 357). Also: % is scaled to controls: 0 for no effect and ±100 for the full control effect. The note with it: ME-180 AP-1-bla reporter, EGF-induced, beta-lactamase ratio, 5 h; at 7.69 µM (top of the series) unless noted. In short, it runs like this: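 Titration-series screen for positive or negative modulators of EC50 EGF-induced signaling in ME-180 cells carrying an AP-1-driven beta-lactamase reporter. After 5 hours at 37 degrees Celsius, CCF4 460nm/530nm emission ratio gave %Activity; AC50 values derived.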

Assay [3] can be described thus: Stat Signaling Pathway (AID 446).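 Also: ME-180 cervical cancer cells given 40 pM IL-6 alongside compound; SIE-controlled beta-lactamase reporter measured as 460/530 nm FRET emission ratio; % is scaled to controls: 0 for no effect and ±100 for the full control effect.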 Conditions: ME-180 (cervical carcinoma) SIE beta-lactamase reporter, IL-6 stimulated, 5 h; at 7.69 µM (top of the series) unless noted. In short, it runs like this:
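FRET read-out (405 nm excitation, 460/530 nm emission) of a beta-lactamase reporter under a STAT-inducible element in ME-180 cervical carcinoma cells. Cells with compound receive 40 pM IL-6 for 5 h. Values are normalised to AC90 stimulation and AC90 JAK-inhibitor controls.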

The target of assay [4] is Glucocorticoid receptor (Homo sapiens) (UniProt P04150). As to the kind of experiment: GR-EFC Redistribution (AID 451; calls by dose curve; also: potency is read from the fitted curve at half-maximal effect). Conditions: CHO-K1 GR-EFC translocation, beta-gal luminescence, 2 h. Put shortly:
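CHO-K1 cells expressing nuclear EA and GR-ED fragments of b-gal; compounds titrated up to 46 uM final, 2 h at 37 C. GR nuclear translocation read as complemented b-gal luminescence after 1 h RT detection.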

Assay [5] has as its target Mitogen-activated protein kinase 10 (Mus musculus) (UniProt Q61831). Briefly: JNK3 AlphaScreen Assay (AID 530).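 Also: kinase came from lysate of stimulated human HepG2 cells; signal reports phosphorylation of biotinylated GST-cJun 1-79 at Ser73 with 10 µM ATP; % is scaled to controls: 0 for no effect and ±100 for the full control effect.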 Conditions: JNK3 lysate, c-Jun phosphorylation; series mostly up to 57.1 µM. Put shortly:
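HepG2 lysate (IL-1b/TNFa pre-activated) + biotin-GST-cJun 1-79 + anti-pSer73 cJun; cpd titration, 15 min RT; ATP 10 uM start; Tris pH 7.6, MgCl2, DTT, vanadate; beads in EDTA buffer; AlphaScreen.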
In general terms: Alpha assays give light when donor and acceptor beads are brought close together.

The target in assay [6] is 3',5'-cyclic-AMP phosphodiesterase 4B (Homo sapiens) (UniProt Q07343). Briefly: qHTS Assay for Inhibitors of PDE-IV (AID 607; active = well fitted activation curve with a large enough effect in the main read-out, with a control signal flat, not every such curve was filed as active; also: % of control where 0% means no effect). The note with it: HEK293 ACTOne CNG channel cells, membrane potential fluorescence; series mostly up to 22.9 µM. In short, it runs like this:
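Cell-based read-out of cAMP via a modified cyclic nucleotide-gated channel and membrane potential dye (535/590 nm) in HEK293 cells expressing PDE4 endogenously. Compounds tested up to 22.9 uM final; 100 uM RO 20-1724 reference.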

Assay [7] in a line: Primary qHTS for small molecule stabilizers of the endoplasmic reticulum resident proteome: Secreted ER Calcium Modulated Protein (SERCaMP) assay (AID 1508630; active = well fitted curve in the direction sought with a large enough effect; an effect the other way counts as inactive or inconclusive; also: % is scaled to controls: 0 for no effect and ±100 for the full control effect). The note with it: SH-SY5Y GLuc-SERCaMP (Gaussia luciferase released on ER calcium loss) secretion, thapsigargin, luminescence; series mostly up to 38.4 µM. Put shortly: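 The SH-SY5Y reporter protocol was run at 3 concentrations up to 38.3 uM (primary) or 11 concentrations (follow-up): 16 h compound, 100 nM thapsigargin for 4 h, then extracellular luciferase luminescence.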
In general terms: qHTS replaces the single test concentration by a dilution series.

Assay [8] is described as follows: NFAT Signaling Pathway (AID 444). The note with it: Jurkat NFAT-bla M1, carbachol, beta-lactamase ratio, 5 h; at 7.69 µM (top of the series) unless noted. In short, it runs like this: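 Jurkat cells with NFAT-driven β-lactamase reporter and co-expressed M1 receptor, stimulated with carbachol (final 1 uM, ~EC50), compound titration, 5 h at 37 °C. CCF4 loaded 1 h at RT; 460/530 nm ratio gave %activity and AC50.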

The target of assay [9] is Glucocorticoid receptor (Homo sapiens) (UniProt P04150). Briefly: GR-GFP Redistribution (AID 450;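 active = compounds whose dose series gives a full or clear partial fitted curve of increased nuclear translocation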; also: potency is read from the fitted curve at half-maximal effect). The note with it: U2OS GR-GFP nuclear translocation, laser cytometry, 2 h.
Sequence of Glucocorticoid receptor (Homo sapiens) (P04150 whole entry, looked up, the tested form may be a part): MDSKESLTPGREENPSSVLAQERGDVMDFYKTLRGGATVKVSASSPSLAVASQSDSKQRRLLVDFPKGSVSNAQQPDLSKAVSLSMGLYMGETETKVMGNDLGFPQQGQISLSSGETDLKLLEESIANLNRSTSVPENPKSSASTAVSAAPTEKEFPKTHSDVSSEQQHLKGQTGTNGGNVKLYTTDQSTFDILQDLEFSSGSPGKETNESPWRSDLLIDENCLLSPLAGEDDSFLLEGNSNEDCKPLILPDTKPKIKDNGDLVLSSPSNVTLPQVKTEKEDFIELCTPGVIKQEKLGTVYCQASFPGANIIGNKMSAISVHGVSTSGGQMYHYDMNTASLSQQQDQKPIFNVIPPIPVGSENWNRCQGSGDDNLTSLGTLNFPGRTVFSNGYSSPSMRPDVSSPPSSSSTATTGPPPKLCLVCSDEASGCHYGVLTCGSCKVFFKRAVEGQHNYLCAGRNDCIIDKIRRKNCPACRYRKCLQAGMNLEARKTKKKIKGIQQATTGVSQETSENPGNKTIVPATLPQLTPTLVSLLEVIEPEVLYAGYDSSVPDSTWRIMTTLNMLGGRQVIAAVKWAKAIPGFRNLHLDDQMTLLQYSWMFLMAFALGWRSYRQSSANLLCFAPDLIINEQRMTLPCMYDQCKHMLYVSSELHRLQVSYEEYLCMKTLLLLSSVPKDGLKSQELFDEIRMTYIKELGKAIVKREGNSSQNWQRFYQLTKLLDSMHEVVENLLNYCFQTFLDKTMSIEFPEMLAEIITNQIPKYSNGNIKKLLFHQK
For assay [10], the target named is Cytochrome P450 3A4 (Homo sapiens) (UniProt P08684). As to the kind of experiment: qHTS Assay for Inhibitors and Substrates of Cytochrome P450 3A4 (AID 884; active = well fitted curve in the direction sought with a large enough effect; an effect the other way counts as inactive or inconclusive; also: potency is read from the fitted curve at half-maximal effect; nearly all actives have a fitted effect of over 50% in size). Conditions: recombinant CYP3A4, Luciferin-PPXE luminescence; series mostly up to 57.1 µM. In short, it runs like this:
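Luminescent readout of luciferin produced by CYP3A4 (20 nM) dealkylation of Luciferin-PPXE, 25 uM (its KM). NADPH-driven reaction ran 60 min at RT after 10 min compound preincubation; data scaled to 57 uM ketoconazole as 100% inhibition.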

Assay [11] has the same target. As to the kind of experiment: qHTS Assay for Activators of Cytochrome P450 3A4 (AID 885; active = well fitted curve in the direction sought with a large enough effect; an effect the other way counts as inactive or inconclusive; also: nearly all actives have a fitted effect of over 65% in size). Conditions: recombinant CYP3A4, Luciferin-PPXE luminescence, 60 min; series mostly up to 57.1 µM. Put shortly: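 Luminescent readout of luciferin formed from 25 uM Luciferin-PPXE (KM level) by 20 nM CYP3A4 in 200 mM KPO4, with 60 min NADPH-driven reaction at room temperature after 10 min compound exposure. Ketoconazole (57 uM) defined 100% inhibition.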

The nature of assay [12]: Confirmation and Secondary Assay for Modulators of Hemoglobin Beta Chain Splicing at IVS2 654 locus (AID 910; active = well fitted curve in the direction sought with a large enough effect; an effect the other way counts as inactive or inconclusive;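 also: HeLa cells stably carrying EGFP split by mutant beta-globin IVS2-654 intron; % of control where 0% means no effect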). The note with it: HeLa EGFP-654 splicing reporter, GFP fluorescence, 48 h; series mostly up to 38.3 µM. Put shortly:
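HeLa cells stably expressing EGFP interrupted by β-globin IVS2-654 intron, seeded overnight in Opti-MEM/2% FCS, then treated 2 days at 37 °C. Restored splicing read as total peak GFP intensity per well by laser scanning cytometry (488 nm excitation, 500–520 nm emission); 500 nM antisense PNA as control.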

Assay [13] can be described thus: Confirmation and Secondary Assay for Modulators of Hemoglobin Beta Chain Splicing at IVS2 705 locus (AID 930; active = well fitted curve in the direction sought with a large enough effect; an effect the other way counts as inactive or inconclusive;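 also: HeLa cells stably expressing the EGFP-705 splicing reporter; GFP fluorescence per well restored by corrected splicing of the IVS2-705 intron in EGFP; % of control where 0% means no effect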). Conditions: HeLa EGFP-705 splicing reporter, GFP fluorescence, 48 h; series mostly up to 38.3 µM. In short, it runs like this:
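Assay measures total GFP intensity per well in HeLa EGFP-705 cells after 2 days with compound; mis-splicing normally truncates EGFP, so fluorescence indicates corrected splicing.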

Molecules are shown by their SMILES. Values without a mark were called inactive. Inconclusive results are not listed. Calls of active or inactive are those of the source. Unless noted, calls follow the shape of the dose curve; as a rule, active = well fitted curve in either direction with a large enough effect (not every such curve was filed as active); inconclusive = small, poorly fitted or top-dose-only effect, or another doubt; inactive = flat fitted curve, though single readings scatter.

The record followed here is PubChem BioAssay (NCATS).

Sequence of Cytochrome P450 3A4 (Homo sapiens) (P08684 whole entry, looked up): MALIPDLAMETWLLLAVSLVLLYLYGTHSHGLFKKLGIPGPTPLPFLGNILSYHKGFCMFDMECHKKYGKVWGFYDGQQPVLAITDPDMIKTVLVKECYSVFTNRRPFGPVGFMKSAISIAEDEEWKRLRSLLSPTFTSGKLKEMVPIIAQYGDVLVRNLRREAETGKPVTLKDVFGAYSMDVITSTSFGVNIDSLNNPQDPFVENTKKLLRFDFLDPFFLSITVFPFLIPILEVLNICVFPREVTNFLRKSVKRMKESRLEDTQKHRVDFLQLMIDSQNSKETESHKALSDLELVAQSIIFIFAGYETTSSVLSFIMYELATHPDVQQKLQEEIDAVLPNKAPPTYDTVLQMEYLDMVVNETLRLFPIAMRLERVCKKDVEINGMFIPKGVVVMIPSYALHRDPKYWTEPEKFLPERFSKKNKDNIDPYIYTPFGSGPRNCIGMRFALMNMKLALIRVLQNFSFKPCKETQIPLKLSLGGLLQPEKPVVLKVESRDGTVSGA
Sequence of 3',5'-cyclic-AMP phosphodiesterase 4B (Homo sapiens) (Q07343 whole entry, looked up): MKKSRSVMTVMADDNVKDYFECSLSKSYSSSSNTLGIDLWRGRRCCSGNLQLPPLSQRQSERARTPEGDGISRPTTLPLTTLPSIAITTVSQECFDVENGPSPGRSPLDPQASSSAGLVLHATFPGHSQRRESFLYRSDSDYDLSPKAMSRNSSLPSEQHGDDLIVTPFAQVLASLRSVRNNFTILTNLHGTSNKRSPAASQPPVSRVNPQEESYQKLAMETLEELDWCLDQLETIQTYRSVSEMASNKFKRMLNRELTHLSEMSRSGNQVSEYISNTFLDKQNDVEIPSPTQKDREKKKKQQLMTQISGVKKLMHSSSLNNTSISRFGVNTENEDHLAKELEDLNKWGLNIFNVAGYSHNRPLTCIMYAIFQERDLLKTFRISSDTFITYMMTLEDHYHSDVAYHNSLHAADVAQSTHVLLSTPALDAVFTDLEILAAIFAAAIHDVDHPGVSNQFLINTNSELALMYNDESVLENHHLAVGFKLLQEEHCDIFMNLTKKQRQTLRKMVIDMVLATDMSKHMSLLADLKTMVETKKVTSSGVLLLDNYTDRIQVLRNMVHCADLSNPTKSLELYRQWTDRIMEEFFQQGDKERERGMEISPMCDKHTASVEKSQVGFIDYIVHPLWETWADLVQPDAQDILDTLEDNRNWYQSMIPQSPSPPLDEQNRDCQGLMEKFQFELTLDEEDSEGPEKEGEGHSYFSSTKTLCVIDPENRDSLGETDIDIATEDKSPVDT
Sequence of Lysosomal acid glucosylceramidase (Homo sapiens) (P04062 whole entry, looked up): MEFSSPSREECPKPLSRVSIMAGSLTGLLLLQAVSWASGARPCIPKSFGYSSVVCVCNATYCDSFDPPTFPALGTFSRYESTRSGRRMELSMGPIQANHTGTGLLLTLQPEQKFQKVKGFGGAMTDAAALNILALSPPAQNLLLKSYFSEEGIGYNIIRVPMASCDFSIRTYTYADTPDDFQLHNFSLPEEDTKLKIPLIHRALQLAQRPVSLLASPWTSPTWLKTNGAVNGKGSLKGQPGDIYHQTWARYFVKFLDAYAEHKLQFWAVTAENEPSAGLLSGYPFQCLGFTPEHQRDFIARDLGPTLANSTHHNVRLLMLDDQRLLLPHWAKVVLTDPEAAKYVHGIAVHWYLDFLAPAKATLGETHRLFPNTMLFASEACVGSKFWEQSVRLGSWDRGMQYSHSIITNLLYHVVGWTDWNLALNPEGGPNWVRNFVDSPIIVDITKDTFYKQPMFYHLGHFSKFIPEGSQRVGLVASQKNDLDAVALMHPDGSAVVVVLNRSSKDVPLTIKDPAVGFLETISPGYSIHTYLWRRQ

With `COc1ccc(C(=O)N2CCC3(CCCN(c4ccc(-c5ccccc5)cc4)C3)CC2)cc1`, the Potency in assay [1] was greater than 11.4 µM; in [4], greater than 46 µM. Also, in assay [2], the activity change, negative = inhibition was -8.58%. For the same compound, the activity, negative = inhibition in assay [3] is 0.229%. Also, the Potency result in assay [5] and in assay [6] was “inactive” in each case. For the same compound, the result in assay [7] was inactive.
As to `CC(C)CN1CC2(CCN(C(=O)c3csnn3)CC2)C1`, the Potency in assay [1] was greater than 11.4 µM; in [4], greater than 46 µM. The activity change, negative = inhibition in assay [2] was -4.73%. Further, the activity, negative = inhibition in assay [3] was 4.77%. For the same compound, the Potency result in [5] and in [6] was “inactive” throughout. Also, the result in assay [7] was inactive.
For the compound `N#CCCn1c(=O)c(-c2cccs2)nc2cnc(Oc3ccccc3)nc21`, the Potency in [1] is greater than 11.4 µM; in assay [9] it was greater than 9.22 µM; in [4] it was greater than 46 µM. For the same compound, the activity change, negative = inhibition in assay [2] is 9.42%; in assay [8], 15.6%. Moreover, the Potency result in [5] and in [6] was “inactive” throughout. In addition, the result in assay [7] was inactive.
For the compound `O=C(Nc1ccccc1)N1CCCC2(CCN(C(=O)c3cccc(F)c3)CC2)C1`, the values for the Potency in [1] and in assay [4] were greater than 11.4 µM and greater than 46 µM, respectively. Moreover, in assay [2], the activity change, negative = inhibition was -6.89%. Also, the activity, negative = inhibition in assay [3] is -6.85%. The Potency entry in assay [5] is “inactive”. For the same compound, the result in assay [7] was inactive.
In the case of `O=C(c1ccco1)N1CCC2(CCCN(c3cccc(-c4ccccc4)c3)C2)CC1`, the Potency was greater than 11.4 µM in assay [1] and greater than 46 µM in assay [4]. The activity change, negative = inhibition in assay [2] was 12.9%. In addition, in assay [3], the activity, negative = inhibition was -5.55%. The Potency entry in assay [5] was “inactive”. Moreover, in assay [7], the outcome was inactive.
Regarding `O=C(Nc1cccc(F)c1)N1CCCC2(CCN(C(=O)c3ccco3)CC2)C1`, the Potency is greater than 11.4 µM in [1] and greater than 46 µM in [4]. For the same compound, in [2], the activity change, negative = inhibition is -8.03%. Moreover, the activity, negative = inhibition in assay [3] was 0.264%. Further, the Potency entry in assay [5] is “inactive”. The result in [7] was inactive.
On to `O=C(c1cnccn1)N1CCC2(CC1)CCN(c1cccc(-c3ccccc3)c1)CC2`, for which the Potency is greater than 11.4 µM in assay [1] and greater than 46 µM in assay [4]. Further, the activity change, negative = inhibition in assay [2] was -9.46%. Moreover, the activity, negative = inhibition in assay [3] is -13.7%. Moreover, the outcome in [7] was inactive.
For the compound `O=C(c1cnccn1)N1CCC2(CCCN(c3ccncc3)C2)CC1`, the Potency in assay [1] is greater than 11.4 µM; in [4], greater than 46 µM. Also, the activity change, negative = inhibition in [2] is -3.01%. Further, the activity, negative = inhibition in [3] was -6.12%. For the same compound, the Potency result in [5] and in assay [6] was “inactive” throughout. Besides, the result in [7] was inactive.
`c1cncc(-c2nc(NCCN3CCOCC3)c3ccccc3n2)c1`: the Potency is greater than 11.4 µM in assay [1], greater than 46 µM in assay [9], greater than 46 µM in assay [4] and 7.94 µM (active) in assay [10]. In addition, the activity change, negative = inhibition is -8.53% in assay [2] and 7.81% in assay [8]. The Potency entry in assay [5], in assay [6], in assay [11] and in assay [12] was “inactive” in each case. For the same compound, the call in assay [13] and in assay [7] was inactive.
As to `N#Cc1ccc(CN2CC3(CCN(C(=O)c4ccncc4)CC3)C2)cc1`, the Potency in assay [1] is greater than 11.4 µM. Further, the activity change, negative = inhibition in assay [2] is 9.93%. Moreover, the activity, negative = inhibition in assay [3] was 6.61%. For the same compound, the Potency entry in assay [5], in assay [6] and in [11] was “inactive” each time. Besides, the outcome in assay [7] was inactive.
